Holding throughout (assay): log2 fold change, soluble protein after heating vs DMSO (PISA); higher = thermal stabilisation; K562 cells, 10 uM, 30 min; active = over 0.2 and 3.5 SD of the protein, either way, in both replicates (recomputed)
Compound in experiment [1]: NC(=O)Nc1cc(-c2cccc(F)c2)sc1C(=O)N[C@H]1CCCNC1
The method, boiled down:
(§1)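 Soluble protein was quantified by TMTpro 16plex LC-MS/MS after channel sums were equalised. It was obtained as the supernatant after 21,000xg for 90 min from pooled aliquots of K562 cells (2×10^6 cells/mL, 10 μM compound, 30 min) heated for 3 min across 48°C-58°C and extracted in PBS with 0.5% NP-40 at 4°C. Thermal stability values are relative to control samples and come from duplicates. They are given as log2 fold changes.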

Compound in experiment [2]: NC(=O)c1cnc(N[C@@H]2CCCC[C@@H]2N)nc1Nc1cccc(-n2nccn2)c1
Put shortly: as §1

Compound in experiment [3]: NC1(c2ccc(-c3nc4ccn5c(=O)[nH]nc5c4cc3-c3ccccc3)cc2)CCC1
Put shortly: as §1

Compound in experiment [4]: NCC(=O)Nc1ccc(-n2nc(C(F)(F)F)cc2-c2ccc3c(ccc4ccccc43)c2)cc1
Put shortly:
as §1

Compound in experiment [5]: Nc1ccccc1NC(=O)c1ccc(CNC(=O)OCc2cccnc2)cc1 [entinostat]
Put shortly:
as §1

Compound in experiment [6]: O=C(CCCCCCC(=O)Nc1ccccc1)NO [vorinostat]
Put shortly: as §1

Compound in experiment [7]: O=C(CCCCCCNC(=O)c1cnc(N(c2ccccc2)c2ccccc2Cl)nc1)NO [citarinostat]
The method, boiled down:
as §1

Compound in experiment [8]: O=C(O)c1ccc2c(c1)nc(Nc1cccc(Cl)c1)c1ccncc12 [silmitasertib]
Put shortly: as §1

Compound in experiment [9]: O=C1NC(=O)C(c2cnc3ccccn23)=C1c1cn2c3c(cc(F)cc13)CN(C(=O)N1CCCCC1)CC2
Put shortly:
as §1

Compound in experiment [10]: c1cc(OCCN2CCCCC2)cc(-c2n[nH]c3ccc(-c4nnc[nH]4)cc23)c1
Put shortly: as §1

Compound in experiment [11]: c1cn2cc(-c3ccc4cn[nH]c4c3)nc(Nc3ccc(N4CCOCC4)cc3)c2n1 [entospletinib]
Put shortly: as §1

Targets with a hit are over-represented here; the source holds about 7,900 in all. About 0.6% of all pairs of compound and target were hits. Unmarked numbers belong to inactive results.

UniProt Q9Y6D6, sequence (Q9Y6D6 whole entry, looked up): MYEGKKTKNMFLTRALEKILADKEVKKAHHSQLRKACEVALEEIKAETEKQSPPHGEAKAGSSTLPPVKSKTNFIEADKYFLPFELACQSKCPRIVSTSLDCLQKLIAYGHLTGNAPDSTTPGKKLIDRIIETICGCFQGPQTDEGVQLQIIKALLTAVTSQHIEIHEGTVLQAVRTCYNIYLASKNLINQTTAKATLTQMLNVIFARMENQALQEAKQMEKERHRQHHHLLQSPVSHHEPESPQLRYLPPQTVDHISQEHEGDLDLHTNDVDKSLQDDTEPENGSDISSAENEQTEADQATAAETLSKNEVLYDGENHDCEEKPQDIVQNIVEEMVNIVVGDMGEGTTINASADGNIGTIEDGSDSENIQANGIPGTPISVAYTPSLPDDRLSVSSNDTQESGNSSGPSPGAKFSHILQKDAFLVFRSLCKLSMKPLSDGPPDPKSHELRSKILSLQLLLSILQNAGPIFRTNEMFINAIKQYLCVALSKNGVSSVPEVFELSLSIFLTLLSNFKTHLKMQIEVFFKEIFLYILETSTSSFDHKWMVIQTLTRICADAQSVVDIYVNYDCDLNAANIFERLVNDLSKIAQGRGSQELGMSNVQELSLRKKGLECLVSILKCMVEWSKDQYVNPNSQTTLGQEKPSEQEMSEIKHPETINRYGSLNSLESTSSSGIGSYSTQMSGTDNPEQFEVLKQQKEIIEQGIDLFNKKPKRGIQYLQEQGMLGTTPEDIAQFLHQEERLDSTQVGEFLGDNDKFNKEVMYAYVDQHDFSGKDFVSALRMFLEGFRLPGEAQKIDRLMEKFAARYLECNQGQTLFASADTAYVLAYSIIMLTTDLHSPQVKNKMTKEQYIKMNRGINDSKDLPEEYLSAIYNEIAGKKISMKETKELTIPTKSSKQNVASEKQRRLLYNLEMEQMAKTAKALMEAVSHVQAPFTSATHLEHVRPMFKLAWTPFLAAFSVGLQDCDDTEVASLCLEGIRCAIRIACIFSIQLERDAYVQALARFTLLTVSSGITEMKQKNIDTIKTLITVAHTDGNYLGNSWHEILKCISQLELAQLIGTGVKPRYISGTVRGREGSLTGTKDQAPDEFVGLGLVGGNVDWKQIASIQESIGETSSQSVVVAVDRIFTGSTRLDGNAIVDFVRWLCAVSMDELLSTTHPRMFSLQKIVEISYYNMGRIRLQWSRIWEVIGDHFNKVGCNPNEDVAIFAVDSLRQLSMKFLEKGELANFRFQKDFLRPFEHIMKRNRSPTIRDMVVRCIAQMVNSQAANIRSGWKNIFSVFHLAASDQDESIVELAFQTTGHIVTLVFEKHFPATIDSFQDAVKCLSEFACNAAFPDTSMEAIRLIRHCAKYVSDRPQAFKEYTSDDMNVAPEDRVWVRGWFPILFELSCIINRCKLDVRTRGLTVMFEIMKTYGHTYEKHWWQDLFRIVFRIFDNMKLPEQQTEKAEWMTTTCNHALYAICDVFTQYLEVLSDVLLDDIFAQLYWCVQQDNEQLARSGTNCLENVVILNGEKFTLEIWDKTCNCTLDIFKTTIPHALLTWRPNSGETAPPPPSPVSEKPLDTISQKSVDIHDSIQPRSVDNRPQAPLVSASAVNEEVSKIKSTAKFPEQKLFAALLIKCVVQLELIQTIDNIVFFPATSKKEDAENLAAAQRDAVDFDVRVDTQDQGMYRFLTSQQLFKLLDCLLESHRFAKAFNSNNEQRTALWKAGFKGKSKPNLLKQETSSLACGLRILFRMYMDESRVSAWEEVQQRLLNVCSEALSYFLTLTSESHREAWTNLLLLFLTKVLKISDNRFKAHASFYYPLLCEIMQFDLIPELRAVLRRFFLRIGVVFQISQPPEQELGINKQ
UniProt Q8NBU5, sequence (Q8NBU5 whole entry, looked up): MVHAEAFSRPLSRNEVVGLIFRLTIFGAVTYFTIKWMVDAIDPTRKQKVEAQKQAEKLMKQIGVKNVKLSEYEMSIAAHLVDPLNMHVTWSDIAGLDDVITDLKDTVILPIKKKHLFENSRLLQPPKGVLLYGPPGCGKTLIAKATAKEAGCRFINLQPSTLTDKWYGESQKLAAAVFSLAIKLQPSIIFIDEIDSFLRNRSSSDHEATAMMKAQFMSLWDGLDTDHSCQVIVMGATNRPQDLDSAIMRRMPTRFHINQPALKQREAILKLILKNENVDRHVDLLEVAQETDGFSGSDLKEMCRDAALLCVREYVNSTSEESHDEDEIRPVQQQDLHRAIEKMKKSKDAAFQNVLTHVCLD
UniProt Q9Y679, sequence (Q9Y679 whole entry, looked up): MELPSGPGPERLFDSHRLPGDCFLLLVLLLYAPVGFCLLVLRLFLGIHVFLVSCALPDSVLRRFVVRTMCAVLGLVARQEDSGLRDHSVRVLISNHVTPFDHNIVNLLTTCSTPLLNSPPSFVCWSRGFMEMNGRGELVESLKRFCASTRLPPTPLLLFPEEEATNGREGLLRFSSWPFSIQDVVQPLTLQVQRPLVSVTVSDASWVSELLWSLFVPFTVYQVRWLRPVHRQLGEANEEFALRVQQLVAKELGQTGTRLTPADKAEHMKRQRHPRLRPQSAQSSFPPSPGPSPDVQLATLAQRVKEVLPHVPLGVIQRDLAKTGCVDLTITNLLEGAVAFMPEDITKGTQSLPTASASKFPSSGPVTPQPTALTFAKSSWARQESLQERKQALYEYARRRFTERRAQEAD
UniProt Q9Y2Y0, sequence (Q9Y2Y0 whole entry, looked up): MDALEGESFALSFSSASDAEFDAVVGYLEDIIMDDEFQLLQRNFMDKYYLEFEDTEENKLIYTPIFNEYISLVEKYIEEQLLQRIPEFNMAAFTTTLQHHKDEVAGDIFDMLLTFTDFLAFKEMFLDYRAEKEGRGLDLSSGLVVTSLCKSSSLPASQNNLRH
UniProt Q86UU0, sequence (Q86UU0 whole entry, looked up): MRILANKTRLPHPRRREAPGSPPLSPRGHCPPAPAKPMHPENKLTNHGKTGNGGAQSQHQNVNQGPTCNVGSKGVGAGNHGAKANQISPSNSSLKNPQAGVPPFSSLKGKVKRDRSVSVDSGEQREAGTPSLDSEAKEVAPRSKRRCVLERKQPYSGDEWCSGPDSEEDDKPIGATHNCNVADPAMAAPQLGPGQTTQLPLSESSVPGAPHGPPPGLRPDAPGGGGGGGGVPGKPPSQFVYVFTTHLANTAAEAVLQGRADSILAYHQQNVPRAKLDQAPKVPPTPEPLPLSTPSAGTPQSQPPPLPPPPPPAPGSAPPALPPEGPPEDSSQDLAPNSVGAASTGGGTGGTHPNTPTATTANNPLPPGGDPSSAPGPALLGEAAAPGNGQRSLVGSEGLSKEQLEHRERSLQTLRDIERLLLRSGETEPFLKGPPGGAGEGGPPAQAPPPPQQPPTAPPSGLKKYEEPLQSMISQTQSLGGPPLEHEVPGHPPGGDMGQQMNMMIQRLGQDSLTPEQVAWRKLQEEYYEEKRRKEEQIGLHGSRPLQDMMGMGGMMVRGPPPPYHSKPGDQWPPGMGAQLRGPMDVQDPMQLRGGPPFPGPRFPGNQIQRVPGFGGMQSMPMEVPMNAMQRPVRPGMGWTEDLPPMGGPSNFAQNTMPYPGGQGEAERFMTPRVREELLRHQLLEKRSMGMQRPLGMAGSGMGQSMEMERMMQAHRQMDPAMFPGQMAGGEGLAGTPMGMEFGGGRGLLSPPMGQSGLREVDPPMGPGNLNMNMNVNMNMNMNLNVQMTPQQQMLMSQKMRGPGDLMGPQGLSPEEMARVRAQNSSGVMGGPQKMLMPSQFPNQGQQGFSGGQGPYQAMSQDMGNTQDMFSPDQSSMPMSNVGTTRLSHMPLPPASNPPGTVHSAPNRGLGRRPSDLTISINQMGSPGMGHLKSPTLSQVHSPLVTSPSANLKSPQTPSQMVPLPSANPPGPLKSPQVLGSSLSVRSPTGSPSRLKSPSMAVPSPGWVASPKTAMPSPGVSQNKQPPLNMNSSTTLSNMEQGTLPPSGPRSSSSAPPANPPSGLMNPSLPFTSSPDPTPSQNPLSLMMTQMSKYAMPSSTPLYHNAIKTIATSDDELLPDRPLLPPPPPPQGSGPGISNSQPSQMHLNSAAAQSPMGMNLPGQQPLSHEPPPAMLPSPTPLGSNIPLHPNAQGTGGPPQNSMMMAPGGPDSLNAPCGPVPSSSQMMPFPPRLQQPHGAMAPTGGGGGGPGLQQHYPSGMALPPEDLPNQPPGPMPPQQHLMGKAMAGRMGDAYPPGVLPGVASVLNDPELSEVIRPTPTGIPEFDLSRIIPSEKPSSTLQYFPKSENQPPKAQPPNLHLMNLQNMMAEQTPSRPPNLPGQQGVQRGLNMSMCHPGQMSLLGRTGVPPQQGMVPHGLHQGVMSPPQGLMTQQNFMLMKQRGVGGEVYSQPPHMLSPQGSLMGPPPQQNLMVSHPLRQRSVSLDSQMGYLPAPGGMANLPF
UniProt Q7L1Q6, sequence (Q7L1Q6 whole entry, looked up): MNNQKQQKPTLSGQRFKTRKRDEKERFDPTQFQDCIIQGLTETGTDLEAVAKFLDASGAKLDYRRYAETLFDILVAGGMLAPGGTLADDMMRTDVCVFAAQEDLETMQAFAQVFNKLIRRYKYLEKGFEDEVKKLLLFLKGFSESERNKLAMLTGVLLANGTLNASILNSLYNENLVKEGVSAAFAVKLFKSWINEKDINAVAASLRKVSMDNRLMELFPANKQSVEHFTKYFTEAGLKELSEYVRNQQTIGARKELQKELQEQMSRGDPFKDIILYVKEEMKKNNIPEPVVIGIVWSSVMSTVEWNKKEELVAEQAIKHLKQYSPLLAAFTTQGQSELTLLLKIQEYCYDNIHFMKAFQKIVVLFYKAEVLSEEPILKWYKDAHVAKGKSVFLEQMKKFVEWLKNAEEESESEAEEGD
UniProt Q13795, sequence (Q13795 whole entry, looked up): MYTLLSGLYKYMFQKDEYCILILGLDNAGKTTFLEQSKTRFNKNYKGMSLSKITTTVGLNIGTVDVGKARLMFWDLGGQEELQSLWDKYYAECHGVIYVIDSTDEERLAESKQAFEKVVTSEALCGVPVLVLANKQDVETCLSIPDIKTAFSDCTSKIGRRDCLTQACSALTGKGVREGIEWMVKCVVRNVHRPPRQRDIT

For the target ARFRP1 (UniProt Q13795), the log2 fold change is 0.167 in [1]; 0.108 in experiment [2]; -0.173 in experiment [3]; 0.067 in [4]; 0.117 in [5]; 0.054 in [6]. The log2 fold change in [7] is 0.025; in experiment [8] it was 0.013; in experiment [9], -0.085; in experiment [10] it was 0.074; in experiment [11], 0.024.
Consider ATP2A3 isoform 2 (UniProt Q93084), for which the log2 fold change is -0.008 in [1]; 0.007 in experiment [2]; -0.096 in experiment [3]; -0.072 in [4]; 0.035 in experiment [5]; -0.018 in experiment [6]. For the same target, the log2 fold change in experiment [7] was 0.019; in [8], 0.068; in experiment [9], -0.069; in [10], -0.05; in [11], -0.036.
As to AP2B1 isoform 2 (UniProt P63010), the log2 fold change in experiment [1] was -0.225 (active); in experiment [2] it was 0.01; in [3], 0.037; in [4] it was 0.002; in experiment [5], 0; in experiment [6], 0.01. Also, the log2 fold change in [7] was 0.019; in experiment [8], 0.02; in experiment [9] it was -0.202; in [10], -0.182; in [11] it was 0.032.
Turning to ARL2BP (UniProt Q9Y2Y0), the log2 fold change in [1] is -0.056; in [2] it was -0.108; in [3], -0.129; in experiment [4], -0.088; in experiment [5], -0.057; in [6], 0.132. The log2 fold change in experiment [7] is 0.006; in experiment [8], -0.02; in experiment [9], 0.108; in experiment [10], 0.046; in experiment [11], -0.06.
On to BCL9L (UniProt Q86UU0), for which the log2 fold change was 0.037 in experiment [1]; -0.009 in [2]; 0.03 in [3]; 0.021 in experiment [4]; -0.002 in [5]; 0.012 in experiment [6]. The log2 fold change in [7] is 0.017; in experiment [8], -0.038; in experiment [9], -0.045; in experiment [10] it was 0.241 (active); in [11], -0.027.
In the case of ARFGEF1 (UniProt Q9Y6D6), the log2 fold change is 0.028 in experiment [1]; 0.121 in experiment [2]; -0.023 in [3]; 0.006 in [4]; -0.044 in experiment [5]; 0.02 in [6]. Moreover, the log2 fold change is 0.009 in experiment [7]; 0.065 in experiment [8]; 0.023 in [9]; 0.069 in experiment [10]; -0.009 in [11].
On to BZW1 isoform 3 (UniProt Q7L1Q6), for which the log2 fold change in [1] was 0.071; in experiment [2] it was -0.054; in experiment [3], -0.246; in experiment [4], -0.093; in experiment [5] it was 0.165; in [6], 0.209. In addition, the log2 fold change is 0.075 in experiment [7]; 0.02 in [8]; 0.019 in experiment [9]; -0.081 in [10]; 0.03 in experiment [11].
Consider AUP1 (UniProt Q9Y679), for which the log2 fold change in [1] was -0.013; in experiment [2], -0.082; in experiment [3] it was -0.236 (active); in experiment [4] it was -0.107; in [5] it was 0.061; in experiment [6], 0.135. The log2 fold change is 0.067 in experiment [7]; 0.019 in experiment [8]; 0.064 in experiment [9]; -0.051 in experiment [10]; -0.025 in experiment [11].
In the case of ATAD1 (UniProt Q8NBU5), the log2 fold change in [1] was -0.036; in experiment [2], -0.056; in experiment [3] it was -0.015; in experiment [4], -0.009; in experiment [5] it was 0.038; in [6] it was 0.012. Besides, the log2 fold change in experiment [7] was 0.032; in experiment [8] it was 0.012; in experiment [9] it was 0.197; in experiment [10], -0.053; in experiment [11] it was 0.022.
AKR1C2 (UniProt P52895): the log2 fold change in experiment [1] was 0.133; in experiment [2], -0.092; in experiment [3] it was 0.206; in [4] it was -0.006; in [5] it was -0.129; in experiment [6], 0.012. Moreover, the log2 fold change in experiment [7] is 0.018; in [8], 0.257; in [9] it was 0.079; in experiment [10] it was -0.076; in [11], 0.071.

For the origin of these results see the supplement of paper PMC10849652.
